From PubChem BioAssay (NCATS)
Where “and” joins values, the source holds several entries; their conditions need not be identical. Identical values can stand only once. Records with an inconclusive call do not appear. Calls of active or inactive are those of the source. Unless noted, calls come from the whole dose curve; as a rule, active = well fitted curve in the direction sought with a large enough effect; inconclusive = small, poorly fitted or top-dose-only effect, or another doubt; inactive = no such curve, though single readings can be large; an effect the other way counts as inactive or inconclusive.

How the values were obtained:
[1] = Cell Viability - NIH 3T3 (AID 541); conditions: NIH 3T3 cell viability, qHTS; activity change, negative = cytotoxicity: at 92.2 µM (top of the series);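 note: plate controls were DMSO alone for no effect and tamoxifen positive control for full effect; nearly all actives have a fitted effect of over 25% in size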
Summary of the method: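 Luminescent ATP signal (CellTiter-Glo) served as the viability read-out after NIH 3T3 cells were exposed to compounds over a concentration range for 40 hr at 37 °C. Hill-equation modelling of concentration-response data gave AC50.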

[2] = Cell Viability - HUV-EC-C (AID 542); note: % is set by controls: 0 for no effect and ±100 for the full control effect; nearly all actives have a fitted effect of over 35% in size
Summary of the method: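 qHTS cytotoxicity: HUV-EC-C, 1000 cells/well, 5 hr settle, compound 40 hr 37 °C, CellTiter-Glo, luminescence. AC50 via Hill equation.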

[3] = Cellular Toxicity (caspase-3) N2a (AID 665); conditions: N2a cells, luminescence, normalized: DMSO 0%, 10 µM staurosporine 100%; at 92.2 µM (top of the series);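 note: compound exposure lasted 16 h at 37 °C before readout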
Summary of the method: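 N2a cells, 1500/well, 5 h settle at 37 °C; cpd 16 h, 37 °C; Caspase-Glo 3/7, 1 h RT; luminescence. Norm: DMSO = 0, 10 uM staurosporine = 100%. AC50, Hill fit.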

[4] = MultiTox-Fluor Cytotoxicity Assay - LYMP1-001 - Dead Cells (AID 946)
Summary of the method: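 Cytotoxicity as increased dead-cell protease fluorescence (bis-AAF-R110, 485/520 nm), read 60 min after MultiTox-Fluor reagent. Human lymphoblastoid line exposed 16 h; Hill-fitted AC50, with DMSO as 0% and 15 uM tetraoctylammonium bromide as 100%.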

[5] = MultiTox-Fluor Cytotoxicity Assay - LYMP1-003 - Dead Cells (AID 961); note: nearly all actives have a fitted effect of over 70% in size
Summary of the method: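 Dead-cell protease release, detected as bis-AAF-R110 fluorescence at 485/520 nm, was measured in LYMP1-003 cells after 16 h compound treatment at 37 C. AC50 values came from Hill-modeled qHTS curves normalized to DMSO (0%) and 15 uM tetraoctylammonium bromide (100%).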

[6] = Cell Viability - LYMP2-007 (AID 979);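 note: cells exposed to compound for 24 h before reading; 0% = DMSO only and the negative end = 92 µM tetraoctylammonium bromide; nearly all actives have a fitted effect of over 60% in size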
Summary of the method: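 Luminescent ATP signal (CellTiter-Glo) serves as the viability read-out after 24 hr compound treatment of lymphoblastoid cells in complete medium at 37 C. Concentration-response data were fitted to the Hill equation to give AC50 values.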

[7] = target: Peroxisome proliferator-activated receptor delta (Homo sapiens) (UniProt Q03181); experiment: qHTS assay for small molecule agonists of peroxisome proliferator-activated receptor delta signaling (AID 588534; calls by dose curve;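 note: 0% = DMSO basal wells and 100% = positive control agonist at 10 µM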)
Sequence of Peroxisome proliferator-activated receptor delta (Homo sapiens) (Q03181 whole entry, looked up): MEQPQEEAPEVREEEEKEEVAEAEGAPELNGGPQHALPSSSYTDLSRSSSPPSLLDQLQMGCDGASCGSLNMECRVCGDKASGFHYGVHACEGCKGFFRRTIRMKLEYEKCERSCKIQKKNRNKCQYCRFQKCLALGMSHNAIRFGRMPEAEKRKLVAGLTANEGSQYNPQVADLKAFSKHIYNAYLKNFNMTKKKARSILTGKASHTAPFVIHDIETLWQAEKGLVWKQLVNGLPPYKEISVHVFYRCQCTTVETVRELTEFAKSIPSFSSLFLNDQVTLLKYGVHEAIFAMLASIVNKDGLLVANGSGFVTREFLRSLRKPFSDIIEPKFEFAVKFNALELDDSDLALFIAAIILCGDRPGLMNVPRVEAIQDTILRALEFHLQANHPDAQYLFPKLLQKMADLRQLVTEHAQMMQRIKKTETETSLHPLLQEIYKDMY
Summary of the method: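 Fluorescence from CCF4 substrate cleavage by beta-lactamase reporter, read 2 hrs at RT, measured agonist activity. Compounds were tested with 18 hrs exposure at 37 C. Concentration-response data fitted to Hill equation.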

[8] = qHTS assay for small molecule antagonists of peroxisome proliferator-activated receptor delta signaling (AID 588535; active = well fitted inhibition curve with a large enough effect in the signal ratio, with a control signal flat, not every such curve was filed as active; the % refers to the signal ratio;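 for max response: cells co-treated with a PPAR-delta agonist as stimulator during compound exposure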); conditions: HEK293T PPARd-UAS-bla, beta-lactamase FRET ratio, 18 h; 460 nm channel
Summary of the method: (§1)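 HEK293T PPAR-delta-UAS-bla cells, 4000/well, 2% charcoal/dextran FBS; 5 h 37 C; cpd titration; 18 h 37 C; CCF4 2 h RT; FI 460/530 nm; Hill fit → IC50, efficacy.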

[9] = target: Peroxisome proliferator-activated receptor delta (Homo sapiens) (UniProt Q03181); experiment: as above
Summary of the method: as §1

[10] = target: Voltage-gated inwardly rectifying potassium channel KCNH2 (Homo sapiens) (UniProt Q12809); experiment: qHTS Assay for Small Molecule Inhibitors of the Human hERG Channel Activity (AID 588834);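 note: lower thallium flux fluorescence means stronger hERG block; nearly all actives have a fitted effect of over 50% in size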; note: potency is the fitted concentration of half-maximal effect
Sequence of Voltage-gated inwardly rectifying potassium channel KCNH2 (Homo sapiens) (Q12809 whole entry, looked up): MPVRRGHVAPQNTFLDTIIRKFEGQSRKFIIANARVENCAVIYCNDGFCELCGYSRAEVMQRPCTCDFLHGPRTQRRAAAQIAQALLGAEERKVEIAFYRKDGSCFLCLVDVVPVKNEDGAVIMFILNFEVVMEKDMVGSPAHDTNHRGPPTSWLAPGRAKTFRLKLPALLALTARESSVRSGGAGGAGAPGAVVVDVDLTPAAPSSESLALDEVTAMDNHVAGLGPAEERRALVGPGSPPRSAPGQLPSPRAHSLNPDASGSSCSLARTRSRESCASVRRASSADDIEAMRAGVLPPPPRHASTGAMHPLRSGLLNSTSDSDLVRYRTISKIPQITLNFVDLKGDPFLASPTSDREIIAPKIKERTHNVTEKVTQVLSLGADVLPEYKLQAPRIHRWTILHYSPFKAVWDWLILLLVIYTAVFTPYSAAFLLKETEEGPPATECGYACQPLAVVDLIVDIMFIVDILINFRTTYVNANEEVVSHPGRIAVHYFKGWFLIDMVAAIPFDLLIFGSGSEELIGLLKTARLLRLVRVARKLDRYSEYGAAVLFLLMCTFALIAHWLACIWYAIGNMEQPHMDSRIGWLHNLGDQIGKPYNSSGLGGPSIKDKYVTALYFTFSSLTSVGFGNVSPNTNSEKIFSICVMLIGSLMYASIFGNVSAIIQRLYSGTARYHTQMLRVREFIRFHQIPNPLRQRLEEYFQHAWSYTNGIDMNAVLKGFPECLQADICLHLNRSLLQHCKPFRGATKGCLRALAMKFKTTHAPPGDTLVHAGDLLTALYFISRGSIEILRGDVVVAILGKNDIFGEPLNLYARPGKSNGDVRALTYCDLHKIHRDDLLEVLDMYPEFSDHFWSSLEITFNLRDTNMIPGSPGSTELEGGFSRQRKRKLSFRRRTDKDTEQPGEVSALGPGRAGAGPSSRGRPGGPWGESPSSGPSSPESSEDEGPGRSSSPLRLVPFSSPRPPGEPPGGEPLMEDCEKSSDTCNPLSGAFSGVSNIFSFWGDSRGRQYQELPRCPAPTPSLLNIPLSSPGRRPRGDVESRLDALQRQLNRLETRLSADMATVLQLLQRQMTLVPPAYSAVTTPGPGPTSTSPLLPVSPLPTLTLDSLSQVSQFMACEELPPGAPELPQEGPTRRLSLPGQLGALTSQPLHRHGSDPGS
Summary of the method: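 hERG-BacMam U2OS, 2000 cells/well; 0.7X FluxOR loading 1 hr RT dark; cpd ~10 min 37 °C; stim buffer; FDSS fluorescence 2 min @ 1 s; AC50 Hill fit.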

[11] = qHTS assay for small molecule disruptors of the mitochondrial membrane potential - 5 hr assay (AID 651755; calls by dose curve; note: % is set by controls: 0 for no effect and ±100 for the full control effect; nearly all actives have a fitted effect of over 40% in size)
Summary of the method: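 HepG2, 2,000 cells/well, overnight attach; cpd or DMSO 5 hr, 37C/5% CO2; Mito-MPS 30 min 37C; fluor 490/535 + 540/590 nm.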

[12] = Cell Viability - H-4-II-E (AID 543); note: % is set by controls: 0 for no effect and ±100 for the full control effect; nearly all actives have a fitted effect of over 35% in size
Summary of the method: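 Luminescent ATP signal (CellTiter-Glo) served as the viability read-out, with cytotoxicity seen as a concentration-dependent ATP drop. Cells were treated for 40 hours in complete medium. AC50 values derive from Hill-equation modelling.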

[13] = target: Peroxisome proliferator-activated receptor gamma (Homo sapiens) (UniProt P37231); experiment: qHTS assay for small molecule antagonists of peroxisome proliferator-activated receptor gamma signaling (AID 588537; active = well fitted inhibition curve with a large enough effect in the signal ratio, with a control signal flat, not every such curve was filed as active; the % refers to the signal ratio;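 note: reporter cells co-stimulated with 50 nM rosiglitazone agonist during compound treatment; % of control where 0% means no effect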)
Sequence of Peroxisome proliferator-activated receptor gamma (Homo sapiens) (P37231 whole entry, looked up): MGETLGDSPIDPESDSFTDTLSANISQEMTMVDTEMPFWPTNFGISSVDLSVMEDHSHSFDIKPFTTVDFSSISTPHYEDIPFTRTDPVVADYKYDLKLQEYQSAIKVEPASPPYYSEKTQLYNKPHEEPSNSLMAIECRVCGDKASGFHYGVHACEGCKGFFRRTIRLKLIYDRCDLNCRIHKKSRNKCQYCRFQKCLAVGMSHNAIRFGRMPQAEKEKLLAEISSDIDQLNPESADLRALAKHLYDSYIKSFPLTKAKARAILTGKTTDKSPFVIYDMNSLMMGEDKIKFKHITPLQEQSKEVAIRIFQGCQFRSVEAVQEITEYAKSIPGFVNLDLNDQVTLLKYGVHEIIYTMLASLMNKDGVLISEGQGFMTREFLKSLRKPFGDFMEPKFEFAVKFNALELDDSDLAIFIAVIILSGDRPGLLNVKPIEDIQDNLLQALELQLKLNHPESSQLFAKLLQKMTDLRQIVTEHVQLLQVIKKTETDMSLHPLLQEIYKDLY
Summary of the method: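 Antagonist mode, beta-lactamase reporter in HEK293; charcoal/dextran FBS 1%; 3000 cells/well, 37 C 6-6.5 h; cpd titration + rosiglitazone 50 nM final, 16 h 37 C; CCF4, 2 h RT; 460/530 nm; Hill fit → IC50, efficacy.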

[14] = target: Retinoic acid receptor RXR-alpha (Homo sapiens) (UniProt P19793); experiment: qHTS assay for small molecule agonists of retinoid X receptor alpha signaling (AID 588544; calls by dose curve;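 note: 0% = DMSO basal wells and 100% = reference agonist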)
Sequence of Retinoic acid receptor RXR-alpha (Homo sapiens) (P19793 whole entry, looked up): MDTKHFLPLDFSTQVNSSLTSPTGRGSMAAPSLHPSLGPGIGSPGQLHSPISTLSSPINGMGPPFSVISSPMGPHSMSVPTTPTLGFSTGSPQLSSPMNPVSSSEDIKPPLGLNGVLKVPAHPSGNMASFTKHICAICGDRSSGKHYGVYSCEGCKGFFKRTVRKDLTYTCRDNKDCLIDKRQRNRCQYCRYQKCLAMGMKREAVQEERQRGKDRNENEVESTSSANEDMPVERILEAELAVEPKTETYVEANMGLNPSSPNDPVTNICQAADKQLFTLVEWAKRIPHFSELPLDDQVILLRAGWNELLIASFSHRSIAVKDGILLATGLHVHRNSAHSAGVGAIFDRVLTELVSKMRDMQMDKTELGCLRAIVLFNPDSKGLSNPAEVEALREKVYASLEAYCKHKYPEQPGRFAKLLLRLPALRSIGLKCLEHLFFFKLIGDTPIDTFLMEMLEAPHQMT

[15] = target: Thyroid hormone receptor beta (Homo sapiens) (UniProt P10828); experiment: qHTS assay for small molecule antagonists of thyroid hormone receptor beta signaling (AID 588547; active = well fitted inhibition curve with a large enough effect in the signal ratio, with a control signal flat, not every such curve was filed as active; the % refers to the signal ratio;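 note: cells stimulated with 0.4 nM T3 agonist during compound exposure; % is set by controls: 0 for no effect and ±100 for the full control effect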); conditions: TR-UAS-bla HEK293, beta-lactamase ratio, antagonist mode, 18 h
Sequence of Thyroid hormone receptor beta (Homo sapiens) (P10828 whole entry, looked up): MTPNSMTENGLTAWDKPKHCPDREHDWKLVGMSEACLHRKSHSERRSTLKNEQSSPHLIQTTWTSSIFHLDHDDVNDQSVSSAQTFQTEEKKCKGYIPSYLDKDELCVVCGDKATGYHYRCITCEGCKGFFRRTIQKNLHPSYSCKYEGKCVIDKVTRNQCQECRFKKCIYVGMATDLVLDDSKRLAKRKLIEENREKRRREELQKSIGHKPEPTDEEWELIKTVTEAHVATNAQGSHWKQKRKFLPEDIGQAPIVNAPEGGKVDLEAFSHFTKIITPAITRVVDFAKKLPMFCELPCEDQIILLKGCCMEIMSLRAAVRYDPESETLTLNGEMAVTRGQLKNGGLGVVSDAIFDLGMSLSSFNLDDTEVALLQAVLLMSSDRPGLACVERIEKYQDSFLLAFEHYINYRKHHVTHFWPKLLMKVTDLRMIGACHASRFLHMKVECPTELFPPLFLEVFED
Summary of the method: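 Inhibition of T3-driven (0.4nM final) beta-lactamase reporter activity was measured over 0.59 nM to 92 uM compound after 18 h at 37 C. The cells were GripTite HEK293 TR-UAS-bla in charcoal/dextran-stripped serum, with CCF4 ratio read-out and IC50 from Hill fits.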

[16] = qHTS assay for environmental chemicals that activate the Aryl hydrocarbon Receptor (AhR) signaling pathway (AID 651777); conditions: 1A2-DRE human hepatoma cells, luciferase, 24 h; activation: stronger effect = higher value; note: nearly all actives have a fitted effect of over 15% in size; note: potency is the fitted concentration of half-maximal effect; for activation: % of control where 0% means no effect
Summary of the method: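 Human hepatoma 1A2-DRE cells, stably carrying a dioxin response element and CYP1A2 promoter driving luciferase, were exposed to compounds for 24 hr at 37 C and 5% CO2. Luciferase signal was then read after 30 min One-Glo at room temperature.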

[17] = Cell Viability - LYMP2-026 (AID 989); note: % is set by controls: 0 for no effect and ±100 for the full control effect; nearly all actives have a fitted effect of over 50% in size
Summary of the method: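 Luminescent ATP signal (CellTiter-Glo, 30 min room temperature) measures viable lymphoblastoid cells after 24 hr compound treatment at 37 C. Decreased ATP reflects acute toxicity; AC50 values come from Hill-equation modeling.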

[18] = target: Peroxisome proliferator-activated receptor alpha (Homo sapiens) (UniProt Q07869); experiment: qHTS assay for small molecule agonists of the peroxisome proliferator-activated receptor alpha (PPARalpha) signaling pathway (AID 651778); conditions: PathHunter PPARalpha complementation, chemiluminescence, 6 h; stronger effect = higher value; note: % of control where 0% means no effect
Sequence of Peroxisome proliferator-activated receptor alpha (Homo sapiens) (Q07869 whole entry, looked up): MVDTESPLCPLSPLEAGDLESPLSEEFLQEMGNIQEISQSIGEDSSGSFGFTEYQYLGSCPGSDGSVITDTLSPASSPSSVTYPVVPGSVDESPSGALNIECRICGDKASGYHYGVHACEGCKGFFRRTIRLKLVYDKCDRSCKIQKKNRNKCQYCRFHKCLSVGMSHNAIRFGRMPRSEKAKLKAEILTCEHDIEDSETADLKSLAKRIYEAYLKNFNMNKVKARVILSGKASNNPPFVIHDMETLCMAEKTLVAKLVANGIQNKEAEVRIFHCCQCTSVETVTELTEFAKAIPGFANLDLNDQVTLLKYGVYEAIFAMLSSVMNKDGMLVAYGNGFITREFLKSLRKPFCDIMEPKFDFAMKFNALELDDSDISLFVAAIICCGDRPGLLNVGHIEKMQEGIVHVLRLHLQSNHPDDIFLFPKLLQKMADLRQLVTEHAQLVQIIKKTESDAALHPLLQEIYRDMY
Summary of the method: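 Chemiluminescence from complemented enzyme reported PPARalpha activation in cells after 6 hr of compound treatment at 37 C. The detection reagent was incubated for 60 min at room temperature, and compounds were scored as agonists.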

[19] = target: Bile acid receptor (Homo sapiens) (UniProt Q96RI1); experiment: qHTS assay for small molecule antagonists of farnesoid X receptor signaling (AID 588526; calls by dose curve; note: % is set by controls: 0 for no effect and ±100 for the full control effect)
Sequence of Bile acid receptor (Homo sapiens) (Q96RI1 whole entry, looked up): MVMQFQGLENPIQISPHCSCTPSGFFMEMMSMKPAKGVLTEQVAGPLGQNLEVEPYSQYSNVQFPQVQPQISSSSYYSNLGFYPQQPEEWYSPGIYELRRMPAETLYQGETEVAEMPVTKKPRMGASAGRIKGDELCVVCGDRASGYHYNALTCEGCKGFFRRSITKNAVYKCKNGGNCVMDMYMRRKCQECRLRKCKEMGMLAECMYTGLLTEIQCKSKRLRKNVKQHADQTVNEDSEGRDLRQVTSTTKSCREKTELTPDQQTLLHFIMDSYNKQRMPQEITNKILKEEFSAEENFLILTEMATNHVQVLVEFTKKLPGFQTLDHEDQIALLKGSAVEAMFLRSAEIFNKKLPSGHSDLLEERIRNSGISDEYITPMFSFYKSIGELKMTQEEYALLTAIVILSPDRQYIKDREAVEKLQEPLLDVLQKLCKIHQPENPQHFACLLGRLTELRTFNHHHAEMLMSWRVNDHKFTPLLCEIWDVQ
Summary of the method: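 Beta-lactamase reporter antagonist mode: HEK293T FXR-UAS-bla cells, titrated compound, CDCA stimulation, 16 h 37 C, CCF4 dye 2 h RT. Data normalized to CDCA 50 uM and DMSO; Hill-fit IC50.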

[20] = Cell Viability - Hek293 (AID 427;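 active = compounds whose dose-response curve shows a full or clear partial loss of cell viability, called from curve shape rather than a numeric limit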;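 note: potency is the fitted concentration of half-maximal effect; cells exposed to compound for 40 hours at 37 °C before reading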); conditions: qHTS
Summary of the method: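 Luminescent ATP content (CellTiter-Glo, 20 min at room temperature) was measured after a 40 hr, 37 °C compound exposure of HEK293 cells. AC50 values came from Hill-equation fits of qHTS concentration-response data normalized to DMSO and 100 uM tamoxifen.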

COc1ccc(N)cc1
35%: max response [8]
inactive: activity change, negative = cytotoxicity [1] -5.61% | Potency [2] | caspase-3 activation [3] 1.03% and -0.467% | Potency [4] | Potency [5] | Potency [6] | outcome [7] | Potency [9] | Potency [10] | Potency [11]

Nc1c(Cl)c(Cl)nc(C(=O)O)c1Cl
inactive: activity change, negative = cytotoxicity [1] -10.1% | Potency [12] | caspase-3 activation [3] -2.12% | Potency [4] | Potency [13] | Potency [14] | activity change % (negative = inhibition) [15] -17.9% and -15% and -2.55% | Potency [10] | Potency [11] | activation [16] 6.67% and 13.8% and 2.52%

CCOP(=S)(OCC)Oc1ccc([N+](=O)[O-])cc1
inactive: activity change, negative = cytotoxicity [1] -19.3% | Potency [2] | Potency [12] | caspase-3 activation [3] -4.19% and -4.51% | Potency [4] | Potency [6] | Potency [17] | outcome [7] | Potency [9] | Potency [13] | Potency [14] | activity change % (negative = inhibition) [15] 9.15% and -8.55% | activation [16] 8.97% | max response [18] -0.408% and 4.67% and -3.29%
12.5% and -2.14%: max response [8]
active: Potency [10] 35.5 µM

COc1ccc(C=O)cc1OC
inactive: activity change, negative = cytotoxicity [1] -14% | Potency [2] | Potency [6] | Potency [13] | Potency [14] | activation [16] 0.671% and 1.28%

S=C=Nc1cccc2ccccc12
inactive: Potency [2] | caspase-3 activation [3] 0.808% | Potency [4] | Potency [5] | Potency [6] | outcome [19] | outcome [7] | Potency [9] | Potency [14] | activity change % (negative = inhibition) [15] -1.91% | Potency [10] | max response [18] 5.47%
active: Potency [16] 50.1 µM
-3.26%: max response [8]

N#CCCCl
inactive: Potency [12] | caspase-3 activation [3] -0.53% and -2.33% | Potency [4] | Potency [5] | Potency [6] | Potency [17] | Potency [14] | activity change % (negative = inhibition) [15] -2.7% and 7.92% | Potency [10] | Potency [11]

Clc1nc(Cl)nc(Cl)n1
-3.59% and 8.32%: max response [8]
inactive: activity change, negative = cytotoxicity [1] -8.17% | Potency [2] | caspase-3 activation [3] 1.31% | Potency [5] | Potency [17] | Potency [9] | Potency [14] | activity change % (negative = inhibition) [15] -1.04% | Potency [11] | activation [16] 1.36% and 0.55%

COC(=O)NC(=S)Nc1ccccc1NC(=S)NC(=O)OC
-30.4% and 40.5%: max response [8]
inactive: Potency [20] > 92 µM | activity change, negative = cytotoxicity [1] -30% | Potency [2] | caspase-3 activation [3] 0.433% | Potency [17] | outcome [19] | outcome [7] | Potency [9] | Potency [13] | Potency [14] | Potency [10] | Potency [11] | activation [16] 11.9% and 4.33%

CCCCCCCC(=O)Cl
inactive: Potency [2] | Potency [12] | caspase-3 activation [3] -0.621% | Potency [5] | Potency [6] | outcome [19] | outcome [7] | activity change % (negative = inhibition) [15] 11.9% | Potency [10] | activation [16] -0.601% | max response [18] 1.85%

CCCSC(=O)Cl
inactive: activity change, negative = cytotoxicity [1] -26.8% | Potency [12] | Potency [17] | outcome [19] | Potency [14] | Potency [10] | activation [16] -0.385%

CC(C)Nc1nc(Cl)nc(NC(C)C)n1
inactive: Potency [9] | Potency [13] | Potency [14] | activation [16] 0.683%
16.2%: max response [8]

CC(C)(C)OOC(C)(C)C
29.5%: max response [8]
inactive: activity change, negative = cytotoxicity [1] -23.7% | Potency [5] | Potency [6] | Potency [17] | outcome [19] | Potency [9] | Potency [14] | activity change % (negative = inhibition) [15] -4.91% | Potency [10] | Potency [11] | activation [16] -0.903%

c1ccc(-c2ccccc2)cc1
active: Potency [10] 44.7 µM
-1.97% and 13.4%: max response [8]
inactive: Potency [12] | caspase-3 activation [3] -1.9% | Potency [6] | Potency [17] | outcome [19] | outcome [7] | Potency [9] | Potency [13] | max response [18] -2.7% and -1.05%

C=CCOC(=O)c1ccccc1N
8.66%: max response [8]
inactive: activity change, negative = cytotoxicity [1] -10.8% | caspase-3 activation [3] -3.47% | Potency [5] | outcome [7] | Potency [9] | Potency [14] | Potency [10] | Potency [11] | max response [18] 1.13%

Nc1ccc(Br)cc1
inactive: activity change, negative = cytotoxicity [1] -14.1% | Potency [12] | caspase-3 activation [3] 0.277% | Potency [5] | outcome [19] | outcome [7] | Potency [10] | Potency [11] | activation [16] 0.717% | max response [18] -1.52%

O=C=NC1CCCCC1
inactive: Potency [6] | outcome [19] | outcome [7] | Potency [13] | activity change % (negative = inhibition) [15] -8.25% and 2.05% | Potency [11]

c1ccc2c(c1)CCCC2
inactive: activity change, negative = cytotoxicity [1] 9.7% | Potency [12] | Potency [5] | outcome [19] | Potency [14] | Potency [10] | Potency [11] | max response [18] -0.424%

CCOP(=S)(OCC)SCSC(C)(C)C
18.1% and -40.8%: max response [8]
inactive: activity change, negative = cytotoxicity [1] 1.25% | caspase-3 activation [3] -3.31% | Potency [5] | Potency [6] | Potency [17] | outcome [7] | Potency [9] | Potency [13] | activity change % (negative = inhibition) [15] -5% and -15.6% | Potency [11] | activation [16] 0.254% and 2.38% | max response [18] -1.59% and -3.9%

C=C(Cl)Cl
-8.55%: max response [8]
inactive: Potency [12] | caspase-3 activation [3] 1.75% | Potency [5] | Potency [6] | Potency [17] | outcome [7] | Potency [9] | Potency [13] | Potency [14] | activity change % (negative = inhibition) [15] -6% | Potency [11] | max response [18] -2.47%
